# In the library only some 8% were active in any assay of this set; here they are far more common.
# HT1080 IDH1KD tx: toxicity to HT-1080 IDH1 knockdown cells (counter line). HT-1080 IDH1 knockdown viability, ATP luminescence, 48 h. Potency, µM (titrated, usually from 46.1 µM), most hits filed as cytotoxic. 360,000 compounds, 2% hits. AID 686971
#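 HT-1080-IDH1KD cells (IDH1 knocked down), 750/well in RPMI with 5% FBS, treated with compound 48 h at 37 degrees C. Viability by CellTiter-Glo luminescence, normalised to DMSO and no-cell wells; concentration-response curves classed.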
# HT1080NT lethal: kills 2HG-producing HT-1080-NT fibrosarcoma cells | 360,000 compounds, 1.6% hits | AID 686970 | HT-1080-NT fibrosarcoma viability, CellTiter-Glo ATP luminescence, 48 h | Potency, µM (doses to about 46.1 µM), hits mostly cytotoxic;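 further: NT is the 2HG producing partner of a matched IDH1 knockdown line; nearly all actives have a fitted effect of over 55% in size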
#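 Viability by CellTiter-Glo luminescence after 48 h compound exposure at 37C of HT-1080-NT cells (750/well, RPMI, 5% FBS). % activity scaled between DMSO wells and medium-only wells, then curve-fitted and categorized by curve class.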
# KB-3-1 tox: KB-3-1 parental cell cytotoxicity; 400,000 compounds, 1.4% hits; KB-3-1 viability, CellTiter-Glo ATP luminescence, 72 h; Potency, µM (titrated, usually from 46.1 µM), usual class: cytotoxic; AID 1347075; further: nearly all actives have a fitted effect of over 60% in size
#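 Multi-concentration cytotoxicity screen in KB-3-1 cells grown in DMEM lacking phenol red with 10% FBS. After 72 h at 37 °C with compound, ATP-dependent luminescence was recorded.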
# MCF10A rerep: induces DNA re-replication in MCF 10a normal breast cells; MCF 10A DNA re-replication, Hoechst nuclear intensity, 48 h; Potency, µM (highest dose often 46.1 µM), usual class: activators; 350,000 compounds, 2.9% hits; further: nearly all actives have a fitted effect of over 50% in size
# SW480 rerep: induces DNA re-replication in SW480 colon adenocarcinoma cells; SW480 DNA re-replication, Hoechst DNA content imaging, 48 h; AID 624297; Potency, µM (highest dose often 46.1 µM), usual class: activators; 340,000 compounds, 1.8% hits; further: nearly all actives have a fitted effect of over 55% in size
#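 Treated cells incubate 48 hr (37 C, 5% CO2), are stained 40 min with Hoechst, and nuclear fluorescence is enumerated; a rise in nuclei with high DNA signal marks re-replication.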
# KB-V1 cytotox: kills drug-selected multidrug resistant KB-V1 cells. 400,000 compounds, 3.4% hits. Potency, µM (doses to about 46.1 µM), most hits filed as cytotoxic. KB-V1 MDR cells viability, CellTiter-Glo, 72 h. AID 1347076; further: nearly all actives have a fitted effect of over 60% in size
#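 KB-V1 MDR subline cells in DMEM (phenol-red free, 10% FBS) exposed to compounds in qHTS concentration series for 72 h at 37 degrees C. Viability read by CellTiter-Glo luminescence; concentration-effect curves fitted after normalization and correction.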
# Numbers stand for hits; – = inactive; ? = inconclusive; · = no result given. The call rests on the fitted dose curve; in most records, active means well fitted curve in the direction sought with a large enough effect; inconclusive means small, poorly fitted or top-dose-only effect, or another doubt; inactive means no such curve, though single readings can be large; an effect the other way counts as inactive or inconclusive.
SMILES,HT1080 IDH1KD tx,HT1080NT lethal,KB-3-1 tox,MCF10A rerep,SW480 rerep,KB-V1 cytotox
COc1cc2c3c(cccc3c1)C(=O)N(CCN1CCCC1)C2=O,8.2µM,13µM,?,·,·,10.3µM
O=C(CN1CCC(C(=O)c2ccc3c(c2)OCCO3)CC1)Nc1ccccc1C(F)(F)F,–,–,–,16µM,–,–
Cc1ccccc1OCCSc1nc2ccc(NC(=O)c3cccc(F)c3)cc2s1,·,·,–,·,·,–
O=[N+]([O-])c1ccc(CN2CCN(c3ccc([N+](=O)[O-])cc3)CC2)cc1,?,?,?,–,–,–
COC(=O)c1ccc(C(=O)OC)c(NC(=O)c2ccc(-c3ccccc3)s2)c1,·,·,–,·,·,–
ClCc1nc2ccccc2c2ccccc12,18µM,5.8µM,?,?,18µM,?
CN1N=C(N)c2cn(C3OC(COP(=O)(O)O)C(O)C3O)c3ncnc1c23 (centres undefined),?,–,1.8µM,–,–,?
C/C(=N\NC(=O)CSc1nc(C)cc(C)n1)c1cccs1,–,–,–,–,–,–
COc1ccc(C2CC(c3cccs3)=NN2C(=O)CCl)cc1OC (centres undefined),7.3µM,4.6µM,?,3.3µM,2.1µM,?
Cc1ccc(C(=O)NCC(c2ccc3c(c2)OCO3)N2CCN(c3ccc(F)cc3)CC2)cc1 (centres undefined),·,·,–,·,·,–
COc1ccccc1/C=N\Nc1cn[nH]c(=O)c1Cl,?,–,–,–,–,8.2µM
O=C(NC(=S)Nc1ccc(S(=O)(=O)N2CCCCCC2)cc1)c1cccs1,–,?,–,–,–,–
CCC(CC)c1nc(C#N)c(NCc2ccccc2)o1,?,?,15µM,?,?,?
Cc1nc(C(=O)Nc2ccc(Cl)cc2Cl)nn1-c1cc(OC(C)C)c(Cl)cc1Cl,–,–,–,?,–,–
Cc1ccc(C(=O)NC(=S)Nc2cc(C(F)(F)F)ccc2Cl)cc1,?,?,–,9.2µM,?,–
Cc1ccc(NC(=S)NC2CCSc3ccccc32)cc1C (centres undefined),–,–,?,18.4µM,18.4µM,–
CCCCOc1ccc(CNC(=O)CCCN2C(=O)CSc3c2c(C)nn3-c2ccccc2)cc1,·,·,–,·,·,–
Cc1cc(C)cc(NC(=O)N2CCC(C(=O)c3ccc(F)cc3)CC2)c1,–,–,–,–,–,?
CCOc1ccccc1OCC(=O)NCc1ccco1,–,–,–,16µM,–,–
O=C(OCC(=O)N1CCc2ccccc21)c1c2c(nc3ccccc13)CCCCC2,–,–,?,10.3µM,–,4.61µM
COC(=O)c1ccc(NC(=O)Nc2ccc(F)cc2)cc1,–,–,–,?,–,–
CCCCCn1c(=N)c(S(=O)(=O)c2ccccc2)cc2c(=O)n3cccc(C)c3nc21,·,·,–,·,·,–
CN(C)CCn1c2c(c(SCC(=O)Nc3cccc4ccccc34)nc1=O)CCCC2,–,–,–,–,0.581µM,–
Cc1cc(C)cc(N(C(=O)Cn2nnc(-c3ccccc3)n2)C(C(=O)NC2CCCCC2)c2ccccn2)c1 (centres undefined),–,–,–,–,–,?
CCc1nnc(N/N=C\c2ccc(OC(C)=O)c(OC)c2)n1N,18µM,?,–,23µM,?,–
SMILES,HT1080 IDH1KD tx,HT1080NT lethal,KB-3-1 tox,MCF10A rerep,SW480 rerep,KB-V1 cytotox
CCCc1nn2c(=O)cc(COC(=O)CNC(=O)COc3ccc(C)cc3)nc2s1,·,·,–,·,·,–
COc1ccc(OC)c(Nc2cc(C)nc3nc(C)nn23)c1,–,–,7.3µM,?,?,21µM
COc1ccccc1Oc1ccc(N/C=C/C(=O)c2ccco2)cc1,–,–,–,–,–,–
O=C(COc1c(Br)cc(Br)c2cccnc12)N1CCCCC1,–,–,–,–,–,–
CCN(CC)S(=O)(=O)c1cc(NC(=O)C(C)N2CCN(Cc3ccc4c(c3)OCO4)CC2)ccc1C (centres undefined),–,–,13µM,?,15µM,2.9µM
Nc1nc2ccccc2n1C(=O)CCc1ccccc1,–,?,18.4µM,?,?,–
COc1ccc(CNc2oc(COc3ccccc3)nc2C#N)cc1,–,–,–,–,–,18µM
CCN1CCCC1CNCc1cccc(OC)c1OCc1ccc(F)cc1 (centres undefined),–,–,–,–,–,12µM
CCNC(=O)CON=C1c2ccccc2-c2ccccc21,–,–,–,–,–,–
O=C(CNC(=O)C1CCCCC1)OCC(=O)c1ccc(C2CCCCC2)cc1,·,·,–,·,·,–
CCC(=O)N1CCc2cc(Br)cc(S(=O)(=O)CCC(=O)NCCc3ccc(Cl)cc3)c21,·,·,–,·,·,–
Cc1ccc(S(=O)(=O)c2cn(C)c3cc(N4CCN(C)CC4)c(F)cc3c2=O)c(C)c1,?,21µM,–,–,1.6µM,–
Cc1cc(C)cc(N2C(=O)C=CC2=O)c1,?,?,?,6.5µM,16µM,–
COc1cccc(NC(=O)Cn2c(=O)n(CCCCC(=O)NCCc3ccccc3)c(=O)c3ccccc32)c1,·,·,–,·,·,–
Cc1ccc(NC(=O)CC(=O)Nc2ccc(C)cc2C)c(C)c1,–,–,?,–,–,–
CCOc1cc(CN2CCCCCC2)ccc1OC,–,–,–,–,?,–
CC(NC(=O)/C(C#N)=C/c1ccc(N2CCOCC2)cc1)c1ccccc1 (centres undefined),–,–,–,21µM,?,–
COc1cc(CCC(=O)OCC(=O)NCC2CCCCC2)cc(OC)c1OC,–,–,–,–,–,–
O=C(NCc1cccs1)C1CCCN1S(=O)(=O)c1ccccc1F (centres undefined),–,–,–,–,–,12µM
COc1ccc(C(=O)C[n+]2cn(C(F)F)c3ccccc32)c(F)c1,?,20.6µM,–,?,–,–
CCCCN1CC(O)C(O)C(O)C1CO (centres undefined),·,·,·,–,–,·
CCOc1cc(/C=N/Nc2nc(-c3cccc(S(=O)(=O)N4CCCC4)c3)cs2)ccc1O,–,–,–,?,–,13µM
COc1ccc(S(=O)(=O)N2CCN(C(=O)c3cccnc3)CC2)cc1OC,–,–,–,–,–,–
CCOC(=O)Cc1nc2ccccc2[nH]1,–,–,–,5µM,2µM,–
CCOC(=O)/C(=N\Nc1cccc(C(F)(F)F)c1)N1CCOCC1,–,–,–,–,–,–
CC1(C(=O)NCc2cccs2)Cc2c(-c3ccc(C(N)=O)cc3)ccnc2O1 (centres undefined),15µM,?,15µM,·,·,–
CC1(C)O[C@@H]2C[C@H]3[C@@H]4CCC5=CC(=O)C=C[C@]5(C)[C@H]4C(O)C[C@]3(C)[C@]2(C(=O)CO)O1 (some centres undefined),·,·,·,–,–,·

# Source: PubChem BioAssay
